The panel holds about 83,000 compounds, 20% with a hit somewhere; the sample as a whole holds those more often.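 In brief: 96-well plates, 48 h treatment, single concentration, percent growth endpoint.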 A number with no mark means an inactive call. Active and inactive are the calls of the source. How the source made its calls: active means growth percent below 10; inactive means the rest.
Each compound was assayed on HCT-15 colon (assay: NCI-60 one-dose screen, 48 h (100 = growth as untreated, 0 = no growth, -100 = all killed)). Settings: 10 µM unless noted.

SMILES | growth [%]
CCN(CC)S(=O)(=O)c1ccc(-c2nc(C(Cl)Cl)nc3cc(-c4ccc(F)cc4)nn23)cc1 | 23.3
C/C(=N/N)c1nnn(-c2ccc(Br)cc2)c1C | 103
CC1=C(C)C(=O)C(Nc2cccc(C)c2)=C(Br)C1=O | 98.4
Cc1ccc(C(=O)Nc2ccc(CNCCN3CCNCC3)c(C(F)(F)F)c2)cc1C#Cc1cnc2cccnn12 | 14.1

The compounds below were run on HT29 colon in the same assay as above. Settings: 10 µM unless noted.

SMILES | growth
C#C[C@]1(O)CC[C@H]2[C@@H]3CC=C4c5sc(Nc6cc(C)cc(C)c6)nc5CC[C@]4(C)[C@H]3CC[C@@]21C | 0.349% (active)
CCCC[n+]1ccc(SCC(=O)n2ccc3ccccc32)c2ccccc21 | 96.9%
CC(C)(C)c1cc(NC(=O)Nc2ccc(-c3cn4c5c(sc4n3)CCc3cn(CCCN4CCCCC4)cc3-5)cc2)no1 | -50.7% (active)
CCCCCCNC(=O)Oc1ccc(/C(=C(/C)c2ccc(OC)cc2)c2ccc(OCCN3CCCCCC3)cc2)cc1 | -34% (active)
Cn1cc(-c2cc3ncnc(Nc4ccc(CC(=O)Nc5nc(C(C)(C)C)cs5)cc4)c3s2)cn1 | 49.9%
O=C(CCCCCC/C=C\c1csc(Br)n1)NO | 84.5%
COc1ccc(C(=O)c2c(N)c(C#N)cn2-c2ccc(Cl)cc2Cl)cc1 | 98.5%
Cc1ccc2c(n1)C(=O)C(Cl)=C(Nc1cccc(C(F)(F)F)c1)C2=O | 105%
O=C1[C@H]2Cc3c([nH]c4ccccc34)[C@H](c3ccc(Cl)cc3)N2C(=O)CN1C1CCN(CC2CCCCC2)CC1 | -21.9% (active)
COc1ccc(/C=N/NC(=O)c2c(N)nn(C)c2Nc2ccccc2)cc1 | 18.6%
Fc1ccc2nc(-c3cnn4cccnc34)sc2c1 | 97.9%
O=C(/C=C/c1cccc(F)c1)c1cccc(OCCCCOc2cccc(C(=O)/C=C/c3cccc(F)c3)c2)c1 | 106%
O=C(COc1ccc(/C=C2\C(=O)Nc3ccc(Cl)cc32)cc1)Nc1ccc(Cl)cc1 | 55.8%
O=C(Nc1cccc(Cl)c1)Nc1nc2cc([N+](=O)[O-])ccc2o1 | 71.6%
COc1ccc(NC(=O)CCCCCCNC(=O)C(O)(O)C(F)(F)F)cc1 | 23.1%
CC(=O)N(O)CCCCCNC(=O)CCC(=O)N(O)CCCCCNC(=O)CCC(=O)N(O)CCCCCN(CCCCCCCCCC[P+](c1ccccc1)(c1ccccc1)c1ccccc1)CCCCCCCCCC[P+](c1ccccc1)(c1ccccc1)c1ccccc1 | 5.49% (active)

SMILES | growth
Cc1cc(Br)ccc1-n1cc(C#N)c(N)c1C(=O)c1ccc(Br)cc1 | 102%
CN(C)S(=O)(=O)c1ccc(-c2nc(C(Cl)Cl)nc3cc(-c4ccccc4)nn23)cc1 | 45.6%
CN1CCN(c2ccc(Nc3nc(NCCNC(=O)c4ccc(F)cc4)c4sccc4n3)cc2)CC1 | 32%
O=[N+]([O-])c1ccc(NC(=S)NNC(=S)Nc2ccc(Br)cc2)cc1 | 95%
C/C(=N\NC(=O)/C=C/CC(=O)O)c1nnn(-c2ccc([N+](=O)[O-])cc2)c1C | 106%
CN1CCN(c2ccc(Nc3nc(NCCCNS(=O)(=O)c4ccc(F)cc4)c4sccc4n3)cc2)CC1 | 11.4%
N#CC1=C2NCCCNc3oc(nc3C#N)Cc3ccccc3CC(=N1)O2 | 102%
COc1ccccc1/C=C1\Oc2ccc(O)c(O)c2C1=O | 105%
COc1ccc(NC2=C(Br)C(=O)C(C)=C(C)C2=O)cc1OC | 111%
O=C(Nc1ccc(N=Cc2c(O)[nH]c3ccccc23)cc1)Nc1ccc(S(=O)(=O)Nc2ncccn2)cc1 | 104%
NC(=O)c1c(NC(=O)c2ccc(C(F)(F)F)cc2)sc2c1CCC(=O)C2 | 0.0943% (active)
O=C(/C=C/c1cccc(Br)c1)c1cccc(OCCCCOc2cccc(C(=O)/C=C/c3cccc(Br)c3)c2)c1 | 117%
O=C(CCCCCCNC(=O)c1csc(Br)n1)NO | 17.2%
CC1CC(=O)C2=C(C1)Nc1ccc(Br)cc1CC2c1c[nH]c2ccc(Br)cc12 (stereo unspecified) | 11.1%
C#CCN(C)CCCOc1ccc(NCc2ccc(C(=O)NO)cc2)cc1Cl | 16.2%
CC(=O)Nc1nc(C)c(-c2csc(Nc3ccccc3)n2)s1 | 28.7%
